# According to the supplement of paper PMC6555819:
# How the values were obtained:
# Assay in all cases: PBM binding z-score (relative to random genomic background probes); higher = stronger binding; sequences stand for … in GC…GCGATTGACAGCGTAGAATGAAGG
# [1] = system: FXR:RXRa (NR concentration 270 nM, RXRa partner concentration 90 nM)
# Procedure, shortened: (§1)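 Custom Agilent 4×180K protein-binding microarrays carried double-stranded probes. Their 34-nt variable regions held direct-repeat seeds, single-nucleotide variants, half-site ablations and random human genomic background sequences. Arrays were incubated 1 h with ligand-free nuclear receptor dimers in PBS pH 7.4, 2% milk, 0.02% Triton X-100, 1 mM DTT, 0.2 mg/mL BSA and 0.4 mg/ml salmon testes DNA. Antibodies against each partner (one per run) detected binding, and scanned fluorescence was regression-normalized. Binding z-scores use random background probes as reference.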
# [2] = system: LXRa:RXRa (NR concentration 270 nM, RXRa partner concentration 90 nM)
# Procedure, shortened: as §1
# [3] = system: LXRa homodimer (NR concentration 270 nM)
# Procedure, shortened: as §1
# [4] = system: LXRb:RXRa (NR concentration 270 nM, RXRa partner concentration 90 nM)
# Procedure, shortened: as §1
# [5] = system: LXRb homodimer (NR concentration 270 nM)
# Procedure, shortened: as §1
# [6] = system: PPARa:RXRa (NR concentration 270 nM, RXRa partner concentration 90 nM)
# Procedure, shortened: as §1
# [7] = system: PPARg:RXRa (NR concentration 180 nM, RXRa partner concentration 90 nM)
# Procedure, shortened: as §1
# [8] = system: PPARg:RXRa 270nM:90nM, anti-RXR (NR concentration 270 nM, RXRa partner concentration 90 nM)
# Procedure, shortened: as §1
# [9] = system: PPARg:RXRa 30nM:10nM, anti-RXR (NR concentration 30 nM, RXRa partner concentration 10 nM)
# Procedure, shortened: as §1
# [10] = system: PPARg:RXRa 90nM:30nM, anti-RXR (NR concentration 90 nM, RXRa partner concentration 30 nM)
# Procedure, shortened: as §1
Sequence,PBM binding z-score [1],PBM binding z-score [2],PBM binding z-score [3],PBM binding z-score [4],PBM binding z-score [5],PBM binding z-score [6],PBM binding z-score [7],PBM binding z-score [8],PBM binding z-score [9],PBM binding z-score [10]
ATCTCTAGGTAACCAAGTTAAGTGAATGCCGAAC,0.211,0.255,0.398,0.412,0.551,0.58,0.376,0.507,0.346,0.476
ACTAGCAGGCCAAGTGTCACTCAAGATTAGTCCG,-0.202,-0.345,-0.396,-0.372,-0.742,1.37,1.95,3.56,1.36,2.95
ATACCAAGGAGATCGTGAGGTCGTTGATACTAAC,0.608,0.359,0.339,0.531,-0.481,0.547,0.375,-0.542,-0.0699,-0.394
CCGACTGGCGCAAGGTTACCATAACGCACAGCCA,0.175,0.561,-0.255,0.645,-0.776,0.766,0.701,-0.0732,-0.409,-0.61
CCTAATTGGTCAGGAGGTCACACACCGGATATGA,3.74,3.59,2.27,3.64,1.07,4.42,3.88,4.51,2.08,4.16
ACTAGCAGCCCAAGGGTCACTCAAGATTAGTCCG,2.27,2.63,0.353,2.75,-0.34,3.14,2.69,3.61,1.43,3.21
CGTCAAAGTTCAAGGTAACCTAACAGAAAGCAGC,6.46,5.68,2.88,3.53,0.767,5.05,4.79,5.23,1.93,3.95
TGAATGATGTTATAAGATCAGGGAACGTTGCAAA,-0.318,-0.353,-0.0281,-0.083,0.0619,0.0376,0.37,-0.0772,0.598,0.592
CCTATTAGTTGACCATAAGGGCAACCGGAGCTCG,0.775,0.432,0.625,0.404,0.814,0.657,0.421,0.473,-0.154,0.171
CAAATTAGGTCAAAGGTCAAAGTCGAGCCAACCA,8.64,7.33,6.11,7.29,3.55,7.52,14,11.2,13.6,13.7
TTACCAGGGTGAGCTGAGGTCGTTGATCCAACTC,1.3,1.44,-0.264,0.797,-1.42,1.87,0.186,1.08,-0.0751,0.766
CCTTACGAGTCACGAGGTTATAGCACGACGAGCG,0.991,1.29,0.451,1.22,0.355,1.84,1.22,0.515,-0.27,0.183
CCTTACGGGTCACTGACAGATTATAGCATTTGGA,5.42,3.4,0.418,3.31,0.248,5.28,4.31,4.42,1.59,3.46
CGAACTAGGTCATTGACAGGACAGTGAGTAGTAA,4.28,3.06,0.194,1.92,-0.291,4.8,7.21,6.03,3.7,5.57
TGTCAAAGTTCAAATGTAACGTAAGTATCCACAC,7.51,6.72,5.84,4.79,3.48,5.53,8.25,7.12,5.15,6.93
ATCGCTAGGTAAAGATAGTTCAGTGAATGCAAAT,-0.496,3.12,-0.0972,0.21,-0.672,-0.0926,0.0549,-0.523,-0.376,-0.332
AGTCAAAGTTCATCTAGGAAACGTAAGATATGCT,6.71,5.87,4.88,3.9,2.09,4.85,6.43,6.21,3.53,5.16
AGTCAAAGTTCACTAGGTAACGTAAGATTCAGCT,5.37,5.1,3.04,3.17,1.11,5.11,7.61,6.5,3.74,6.12
CCAGACAGGTGAACGGTAACTCAGTCTGGTACGC,-0.375,-0.082,-0.28,-0.0922,-0.29,0.511,0.882,0.577,-0.465,0.132
CCAGACAGGTGAGAAGCTAACTCAGCCTCGATTA,-0.201,-0.31,-0.163,-0.228,-0.869,0.155,0.347,0.159,-0.632,-0.0205
